# Hit rate of the full screen: of about 330,000 compounds, about 7,300 (2.2%) were called active.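 The calls were made as follows: active = inhibition of at least 40%; inactive = the rest.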 The full list was thinned out, with actives kept by preference.
# Experiment: growth inhibitors of tim10-1 mutant yeast, primary screen, luminescence, uHTS (AID 463190);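 also: mutant grown at 25 °C; 0% = DMSO wells with yeast and 100% = wells holding no yeast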
# Settings: S. cerevisiae tim10-1 ts strain growth, BacTiter-Glo, 24 h; at 20 µM; hits give high values
row,Compound,inhibition
1,Cc1ccc(S(=O)(=O)N(C)C)cc1NC(=O)c1ccc(-n2cncn2)c([N+](=O)[O-])c1,-0.831% (inactive)
2,Cc1cccc(NC(=S)Nc2ccc3cn[nH]c3c2)c1,15.4% (inactive)
3,O=C(Cc1ccccc1)NC(=S)Nc1ccc(N2CCCCC2)cc1,38.6% (inactive)
4,CC1(C)CC(=O)C=C(c2ccc(Cl)c(C(F)(F)F)c2)C1,0.973% (inactive)
5,Cn1c(SCc2nc3ccccc3s2)nnc1-c1ccc2c(c1)OCO2,-2.97% (inactive)
6,C=CCNC(=O)CC12CC3CC(C1)CC(CC(=O)NCC=C)(C3)C2,9.8% (inactive)
7,C/C(=N/NC(=S)Nc1ccccc1)c1ccc2c(c1)OCO2,36.6% (inactive)
8,CC(=O)Cc1nsc(NC(=O)c2csc3c2CCCC3)n1,41.9% (active)
9,Cc1cccc(NC(=S)Nc2ccc(Cl)c(Cl)c2)c1,49.9% (active)
10,COc1ccccc1Nc1nc(N)nc(CSC(=S)N2CCOCC2)n1,23.3% (inactive)
11,COc1cc(Cl)ccc1OCc1cc(C(=O)N(C)CCc2c(C)n[nH]c2C)no1,7.82% (inactive)
12,Cc1nc2ccccc2cc1OCc1ccc(F)cc1,40.5% (active)
13,CC(=O)Nc1ccc(C(=O)NNC(=O)CCCCC(=O)NNC(=O)c2ccc(NC(C)=O)cc2)cc1,10.6% (inactive)
14,C/C(=N\N1CCN(Cc2ccc(C)cc2)CC1)c1ccco1,-7.59% (inactive)
15,Cc1cccc(NC(=S)N2CCC(c3nc4ccccc4s3)CC2)c1,47% (active)
16,COc1ccccc1CCNC(=O)c1c(C)nn(CC(C)C)c1Cl,16.6% (inactive)
17,O=C(Nc1nnc(CCOCCOCCc2nnc(NC(=O)c3ccco3)s2)s1)c1ccco1,-13% (inactive)
18,CN(NS(=O)(=O)c1cccs1)c1ncc(C(F)(F)F)cc1Cl,15.9% (inactive)
19,Cc1ccccc1Nc1nnc(SCC(=O)c2cc3ccccc3o2)s1,43.5% (active)
20,CCCCCCCCn1c2c(c(=N)c3c1CCC3)CCCC2,49.1% (active)
21,CCOC(=O)Cc1csc(SCc2cc(=O)oc3cc(O)ccc23)n1,12.7% (inactive)
22,Cc1ccc(-c2csc(NC3OC(=O)c4ccccc43)n2)cc1 (centres undefined),5.08% (inactive)
23,O=C(O)C1C2C=CC(O2)C1C(=O)NCCc1cccc(Cl)c1 (centres undefined),-10.4% (inactive)
24,O=C(CSc1ccc(-c2ccco2)nn1)Nc1cccc(F)c1,3.73% (inactive)

row,Compound,inhibition
1,C/C(Cn1nnc2ccccc21)=N\OC(=O)c1cc(F)c(F)cc1Cl,37.4% (inactive)
2,S=C(NCCc1ccccc1)Nc1ccccc1,19.1% (inactive)
3,Cc1[nH]c2ccccc2c1C(=O)CSCC(=O)O,12.6% (inactive)
4,COc1ccc2nc(NC(=O)[C@@H]3CCCN3C(=O)c3cccs3)sc2c1,45.4% (active)
5,COc1ccc(NC(=O)CNC(=O)Cc2ccccc2)cc1OC,-6.35% (inactive)
6,CN1CCN(C(=O)CCc2ncc(C(F)(F)F)cc2Cl)CC1,-4.04% (inactive)
7,COc1ccc(OCC(=O)Nc2ccc(NC(=O)c3ccco3)c(C)c2)cc1,-11.8% (inactive)
8,CC(C)c1nc(SCC(=O)Nc2cccc(C(=O)O)c2)c2c3c(sc2n1)CCCC3,10.1% (inactive)
9,COc1ccc(NC(=O)c2ccccc2[N+](=O)[O-])cc1OC,15.9% (inactive)
10,CCOC(=O)c1c(C)oc2cc(Br)c(OCC(N)=O)cc12,1.54% (inactive)
11,Cc1ccc(OS(=O)(=O)c2ccc(-c3csc(C)n3)s2)c(C)c1,10.6% (inactive)
12,Nc1nc2n(n1)C(c1ccco1)CC(c1ccc(Cl)c(Cl)c1)N2 (centres undefined),20.9% (inactive)
13,CCOC(=O)c1c(-c2ccccc2)oc2ccc(OCC(N)=O)cc12,18.7% (inactive)
14,COc1ccc(C(=O)C2CCCN(C(=O)c3cc4nc(C)cc(C)n4n3)C2)cc1F (centres undefined),26.4% (inactive)
15,O=C1c2cccnc2C(Nc2ccc(S(=O)(=O)N3CCCCCC3)cc2)N1Cc1ccccc1 (centres undefined),34.2% (inactive)
16,O=C(O)c1cccnc1NC1CCCC1,-10.6% (inactive)
17,CCn1c(-c2cc(OC)ccc2OC)csc1=Nc1c(C)n(C)n(-c2ccccc2)c1=O,22.1% (inactive)
18,CC1CCN(CCCNC(=O)CN2C(=O)CSc3ccc(S(=O)(=O)N4CCCCC4)cc32)CC1,25.2% (inactive)
19,O=C(COC(=O)C1CCCO1)Nc1nc(-c2ccc(F)cc2)cs1 (centres undefined),5.58% (inactive)
20,O=C(O)COc1ccc(-c2nccc(-c3cccs3)n2)cc1,10.2% (inactive)
21,Cc1ccc(N2C(=O)CC(Sc3ncn[nH]3)C2=O)cc1 (centres undefined),30.2% (inactive)
22,Cc1[nH]c(=O)c(C(=O)/C=C/c2ccccc2)c2c1CCCC2,46.1% (active)
23,COc1ccccc1C(=O)NNC(=O)c1ccc(NC(=O)c2ccccc2)cc1,-9.84% (inactive)
24,Brc1ccc(C2=CC(c3ccco3)n3ncnc3N2)cc1 (centres undefined),48.2% (active)

row,Compound,inhibition
1,N/C(Cc1ccc([N+](=O)[O-])cc1)=N\OC(=O)C1CCCCC1,61.6% (active)
2,CCOc1ccc(-n2c(SCC(=O)NC3CCS(=O)(=O)C3)nnc2-c2cccnc2)cc1 (centres undefined),7.61% (inactive)
3,Cn1c(=O)c2c(nc(SCC(=O)Nc3ccccc3N3CCCCC3)n2C)n(C)c1=O,-4.92% (inactive)
4,Cc1ccc(OS(=O)Nc2cccc3nccnc23)cc1 (centres undefined),54.6% (active)
5,O=C(CNS(=O)(=O)c1ccccc1)NCC(=O)OCc1ccccc1F,9.03% (inactive)
6,Cc1cccc(OCC(O)Cn2c(N3CCCCC3)nc3c2c(=O)[nH]c(=O)n3C)c1 (centres undefined),12.9% (inactive)
7,Cc1ccccc1NC(=O)NCC1CCN(Cc2cccc(Cl)c2)CC1,4.31% (inactive)
8,Cc1ccccc1C(=O)N1CCC(C(=O)Oc2ccc(C#N)cc2)CC1,-2.27% (inactive)
9,O=C(NOCc1ccccc1)c1cccc([N+](=O)[O-])c1,21.3% (inactive)
10,Nc1ccccc1/C=N\N=C/c1ccccc1N,7.02% (inactive)
11,COc1ccc(OC)c(S(=O)(=O)N2CCCC(C(=O)N3CCC(C(N)=O)CC3)C2)c1 (centres undefined),-23.6% (inactive)
12,O=C(Cc1ccc2c(c1)CCCC2)Nc1ccccc1Cl,10.5% (inactive)
13,COc1cccc(/C=C/C(=O)OCC(=O)N2CCN(c3ccccc3)CC2)c1,17.4% (inactive)
14,O=C1CC2(CC(c3ccc(Cl)cc3)=NO2)C(=O)N1c1ccccc1 (centres undefined),-3.93% (inactive)
15,CCOc1ccccc1/C=c1\sc2nc(-c3ccco3)nn2c1=O,54.3% (active)
16,CCC(C)(C)n1nnnc1CN1CCN(c2nc3ccc(C)cc3cc2C#N)CC1,40.7% (active)
17,Cc1nc(NC(=O)c2cccc(Cl)c2)sc1-c1csc(Nc2cccc(Cl)c2)n1,-8.28% (inactive)
18,NC(=O)NC(CC(=O)NNC(=O)c1ccccn1)c1ccc(Cl)cc1 (centres undefined),8.52% (inactive)
19,COc1ccc(C(=O)N2CC3(C)CC2CC(C)(C)C3)cc1OC (centres undefined),19.6% (inactive)
20,COc1ccc(C(=O)COC(=O)c2ccc([N+](=O)[O-])s2)cc1OC,57.9% (active)
21,O=C(Nc1ccc2oc(-c3ccc4ccccc4c3)nc2c1)c1cccs1,3.31% (inactive)
22,CCC(C(=O)N1CCN(S(=O)(=O)c2sc(C(=O)O)c(C)c2C(=O)O)CC1)c1ccccc1 (centres undefined),-6.62% (inactive)
23,COc1cc(Cl)c(C)cc1NC(=O)CSc1nnc(-c2ccco2)n1CC(C)C,42.7% (active)
24,COc1ccc(CCCc2nnc(SCc3nc4ccccc4c(=O)[nH]3)n2C)cc1,19.4% (inactive)

row,Compound,inhibition
1,COc1ccc(CN2CC[C@H]3C=CC[C@@H](C(=O)N4CCOCC4)[C@H]3C2=O)cc1OC,6.76% (inactive)
2,Cc1[nH]n(-c2ccccc2)c(=O)c1N=Nc1ccccc1C(=O)N1CCCCC1,22.5% (inactive)
3,CCNC(=S)Nc1ccc(OC(F)(F)F)cc1,14.5% (inactive)
4,O=C(COc1ccccc1)Nc1ccc(F)cc1,12.1% (inactive)
5,CCCC1OC23CCCCC2C(C#N)(C#N)C1(C#N)C(=N)O3 (centres undefined),13% (inactive)
6,CCN(CC)CCN(C(=O)c1cccc([N+](=O)[O-])c1)c1nc2ccc(OC)cc2s1,12.5% (inactive)
7,COc1ccc(NC(C)=O)cc1NC(=O)CN1CCN(C2c3ccccc3-c3ccccc32)CC1,41.6% (active)
8,O=C(O)c1cccc2c1C(=O)N(C1CCCC1)C2,8.44% (inactive)
9,CSc1nnc(NC(=O)c2nc(S(=O)(=O)Cc3ccc(C)cc3)ncc2Cl)s1,41% (active)
10,CS(=O)(=O)n1nc(-c2ccco2)nc1N,3.68% (inactive)
11,Cc1c(C(=O)O)nnn1-c1nonc1N,3.56% (inactive)
12,COc1ccc(CNC(=O)C[C@H]2C[C@H](C(=O)N3CCOCC3)[C@@]3(CCC4CCCC4)c4[nH]c5ccc(Cl)cc5c4CCN3C2=O)cc1OC,17% (inactive)
13,Cc1ccccc1NC(=S)NC(=O)Cc1ccc(Cl)cc1,22.6% (inactive)
14,CC1=C(C(N)=O)C(c2ccc3c(c2)OCO3)n2nc(-c3cccc(C)c3)nc2N1 (centres undefined),0.453% (inactive)
15,O=C1c2ccccc2C(=O)c2c1cccc2N1CCN(CCO)CC1,15.9% (inactive)
16,Cc1occc1-c1nnc(SCC(=O)NC2(C#N)CCCC2)n1C,-2.1% (inactive)
17,COc1ccc(CS(=O)/C(Cl)=C(/Cl)C(=O)Nc2ccc(OC)nc2)cc1 (centres undefined),41% (active)
18,Cc1cc(C)cc(NC(=O)CCN2C(=O)c3ccccc3C2=O)c1,15.2% (inactive)
19,Cc1noc(C)c1CCC(=O)N1CCCC(CO)(Cc2ccccc2)C1 (centres undefined),-14.1% (inactive)
20,O=C(O/N=C(/c1ccccc1)c1ccncc1)c1ccccc1[N+](=O)[O-],41.3% (active)
21,CCOc1ccccc1Nc1nnc(SCC(=O)Nc2cc(C)on2)s1,14.3% (inactive)
22,Cc1cc(-c2nnc(CCC(=O)NC(c3ccccc3)c3ccccc3)o2)no1,-7.23% (inactive)

# From PubChem BioAssay AID463190 (Sanford-Burnham Center for Chemical Genomics, 2010)
